# Reference: paper PMC5540273 (PLoS ONE, 2017)
# “And” between values parts separate entries of the source, which are not always exact repeats. Equal entries are not always repeated.
# Test system: PIK3CB
# 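Note: kd values determined as follow-up on hits from a single-replicate KINOMEscan panel screen.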
row,SMILES,Kd
1,CS(=O)(=O)c1ccc(-c2c(-c3ncn[nH]3)sc(N3CCOCC3)c2C#N)cc1,77 nM
2,Cc1c(Cn2ccn3c(=O)cc(N4CCOCC4)nc23)cccc1C(F)(F)F [GSK2289044],1.5 nM
3,CSc1nn2c(=O)cc(N3CCOCC3)nc2n1Cc1cccc(C(F)(F)F)c1C [GSK2363608],0.48 nM and 0.26 nM
4,O=c1cc(N2CCOCC2)nc2n(Cc3cccc(Cl)c3Cl)ccn12 [GSK2286295],3.5 nM

# Test system: PIK3CD
row,SMILES,Kd
1,Cc1c(Cn2ccn3c(=O)cc(N4CCOCC4)nc23)cccc1C(F)(F)F [GSK2289044],170 nM
2,Cc1ccc(C(=O)Nc2ccc(Nc3ccnc4cc(-c5ccccn5)ccc34)cc2O)cc1.Cl [GW440146],> 10000 nM
3,CSc1nn2c(=O)cc(N3CCOCC3)nc2n1Cc1cccc(C(F)(F)F)c1C [GSK2363608],64 nM and 47 nM
4,O=c1cc(N2CCOCC2)nc2n(Cc3cccc(Cl)c3Cl)ccn12 [GSK2286295],79 nM
